CYP2C19 act: human CYP2C19 activators, primary screen, biochemical, luminescence; Cytochrome P450 2C19 (Homo sapiens), P33261; recombinant CYP2C19, luciferin-H EGE luminescence; stronger effect = higher value; 0 = fully inhibited enzyme, 1 = untreated enzyme; activation factor at 5 µM; 96,000 tested, under 10 active; AID 1025, 2008;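 active = activation factor of at least 2 at 5 µM in the primary screen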;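 note: 0 = wells with 2.5 mM tranylcypromine and 1 = vehicle-only wells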
CYP2C9 inh: blockers of cytochrome P450 2C9 activity – biochemical, luminescence, ADME assay, primary screen; inhibition, % at 5 µM; CYP2C9 Supersomes, luciferin-H conversion; AID 777, 2007; 96,000 compounds, 20% hits;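 active = blocking of liver enzyme CYP2C9 beyond about 50% at 5 µM, limit read from the data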
Target sequence (P11712 whole entry, looked up): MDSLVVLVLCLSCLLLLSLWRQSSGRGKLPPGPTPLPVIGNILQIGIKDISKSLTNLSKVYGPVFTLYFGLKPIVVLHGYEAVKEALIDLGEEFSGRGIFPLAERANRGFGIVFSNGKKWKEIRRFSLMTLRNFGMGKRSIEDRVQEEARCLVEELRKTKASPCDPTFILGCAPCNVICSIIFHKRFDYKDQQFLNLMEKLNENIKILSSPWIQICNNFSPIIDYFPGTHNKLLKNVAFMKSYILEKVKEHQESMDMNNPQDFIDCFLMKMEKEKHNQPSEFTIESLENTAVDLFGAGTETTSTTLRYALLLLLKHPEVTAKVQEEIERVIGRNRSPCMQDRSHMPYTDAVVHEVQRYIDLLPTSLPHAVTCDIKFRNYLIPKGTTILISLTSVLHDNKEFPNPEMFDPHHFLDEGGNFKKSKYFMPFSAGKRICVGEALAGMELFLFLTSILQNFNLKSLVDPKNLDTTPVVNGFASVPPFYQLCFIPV
sEH activator: soluble epoxide hydrolase activators, primary screen, biochemical, human sEH; Bifunctional epoxide hydrolase 2 (Homo sapiens), P34913; purified human sEH enzymatic activity, activator screen; 91,000 compounds, 0.04% hits; AID 717, 2007; activation, % at 2 µM; in the data active = activation above about 37%
CYP2C9 activ: human CYP2C9 activators, primary screen, biochemical, luminescence | recombinant CYP2C9, luciferin-H conversion; stronger effect = higher value; factor 1 = untreated enzyme, 0 = blocked | activation factor at 5 µM | 96,000 compounds, 1.4% hits | Cytochrome P450 2C9 (Homo sapiens), P11712;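 active = activation factor of 2 or more for CYP2C9 at a 5 µM dose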;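 note: 0 = sulfaphenazole-blocked wells and 1 = vehicle-only wells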
CYP2C19 inh: blockers of cytochrome P450 2C19 activity – biochemical, luminescence, ADME assay, primary screen; P33261; CYP2C19 Supersomes, luciferin-H EGE luminescence, 30 min; inhibition, % at 5 µM; 96,000 compounds, 21% hits;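 active = CYP2C19 inhibition above a set limit at 5 µM in the primary screen, cut at about 50% in these data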;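 note: plate controls were negative control wells for no effect and 2.5 mM tranylcypromine positive control for full effect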
sEH inh: soluble epoxide hydrolase inhibitors, primary screen, biochemical, human sEH. Bifunctional epoxide hydrolase 2 (Homo sapiens), P34913. recombinant human sEH enzymatic activity assay. inhibition, % at 2 µM. 91,000 compounds, 0.34% hits; in the data active = inhibition above about 80%
An asterisk follows results filed as active; · = not tested or not shown. In the library only some 27% were active in any assay of this set; here they are far more common.

SMILES | CYP2C19 act | CYP2C9 inh | sEH activator | CYP2C9 activ | CYP2C19 inh | sEH inh
Cc1ccc(-c2nc3cnccn3c2Nc2c(C)cccc2C)o1 | 0 | 63* | 7 | 0.4 | 99* | -5
O=C(Nc1cccc(Cl)c1)N1CCN(c2ncccn2)CC1 | 0.1 | 56* | -18 | 0.4 | 89* | 20
COc1ccccc1NC(=O)c1ccccc1-c1nc(-c2ccccc2OC)no1 | 0.4 | 78* | 0 | 0.2 | 64* | 5
CCOc1ccc(C(=O)NCC(=O)OC(C)C(=O)NCc2ccco2)cc1OCC (stereo not drawn) | 0.6 | -6 | -8 | 1.1 | 44 | 9
CCc1nnc(NC(=O)C2CC(=O)N(c3ccc(C)cc3)C2)s1 (stereo not drawn) | 1.1 | 12 | -3 | 0.9 | -7 | 3
CCCN(CCC)CCCNc1ccc2nnc(-c3ccc(F)cc3)n2n1 | 0.9 | 3 | 1 | 1 | 9 | 0
CC(C)N(C(=O)CSc1nnc(NC(=O)C2CCC2)s1)C(C)C | 1.1 | -29 | 7 | 1.3 | -10 | -9
CCCCn1c(N)c(N(CC(C)C)C(=O)CN(C)Cc2cccc(OC)c2)c(=O)[nH]c1=O | 0.4 | 14 | 5 | 0.9 | 56* | -3
O=C(NNS(=O)(=O)c1ccc2ccccc2c1)C1CCN(Cc2ccccc2)CC1 | 1.1 | -9 | -6 | 1.1 | -12 | 9
Nc1ccc(-c2nc3c(Cl)c(N)ccc3[nH]2)cc1 | 1.1 | -2 | 1 | 1 | -6 | 0
Clc1ccccc1-c1nnn(Cc2ccc(-c3nn[nH]n3)cc2)n1 | 0.3 | 86* | -6 | 0.1 | 68* | 8
Cn1c(SCC(=O)N2CCN(S(=O)(=O)c3ccc(Cl)cc3)CC2)nc2ccccc21 | 0.4 | -103 | 6 | 2* | 58* | -6
Cc1ccc(C)c2[nH]c(=O)c(CCNC(=O)c3cc4ccccc4o3)cc12 | 0.5 | 52* | · | 0.5 | 46 | ·
CC(C)C(=O)NCCc1nc2ccccc2n1CCCOc1ccc(Cl)cc1 | 0.2 | 77* | 1 | 0.2 | 77* | 0
COc1ccc2nc(NC(=O)C3CCN(S(=O)(=O)c4cnc[nH]4)CC3)sc2c1 | 0.8 | 35 | · | 0.7 | 22 | ·
Cc1nc(CNS(=O)(=O)c2ccc3ccccc3c2)cs1 | 0.5 | -101 | · | 2* | 45 | ·
CCOCCSC1=C(C#N)C(c2cccs2)C(C(C)=O)=C(C)N1 (stereo not drawn) | 0.1 | 83* | 2 | 0.2 | 90* | -1
O=C(N/N=C/c1ccc(O)cc1)c1ccc(COc2cc(Cl)ccc2Cl)o1 | 0.5 | 29 | -54 | 0.7 | 46 | 54
COc1ccc(-c2nnc(SCc3cc(C)ccc3C)n2N)cc1 | 0.4 | -16 | 2 | 1.2 | 62* | -3
CCCC1C(c2ccco2)NC(c2ccco2)CC1(C)O (stereo not drawn) | 1 | 0 | 8 | 1 | -2 | -9
CCc1nccn1S(=O)(=O)c1ccc(OC)c(C)c1C | 0.3 | -9 | -13 | 1.1 | 71* | 10
CC(C)CCNc1ncnc2c1nnn2Cc1ccccc1Cl | 0.8 | -139 | · | 2.4* | 15 | ·
Cc1c(C(=O)N2CCOCC2)oc2ccc(S(=O)(=O)N3CCCC3)cc12 | · | · | 12 | · | · | -9
C=CCNc1nc(NC(C)(C)CO)nc(OC)n1 | · | · | -11 | · | · | 15
CCCCC(CC)CNC(=O)c1cccs1 (stereo not drawn) | 0.1 | 91* | · | 0.1 | 88* | ·
SMILES | CYP2C19 act | CYP2C9 inh | sEH activator | CYP2C9 activ | CYP2C19 inh | sEH inh
CCC(Sc1nc2cc3c(cc2c(=O)n1Cc1ccco1)OCO3)C(=O)Nc1cccc(OC)c1 (stereo not drawn) | 0.8 | 60* | -5 | 0.4 | 24 | 6
CCOC(=O)c1cc(CC)sc1N | 0.6 | 26 | 6 | 0.7 | 43 | -7
C=CCn1c(COc2ccc3c(c2)CCCC3)nnc1SCC(=O)Nc1cccc(SC)c1 | 0.7 | 51* | 8 | 0.5 | 29 | -5
Cc1ccc(S(=O)(=O)N2CCN(C(=O)CSc3nc4ccccc4o3)C2)cc1 | 0.1 | 44 | 4 | 0.6 | 88* | -4
c1ccc(N2CCN(c3nc4ccccc4n4cnnc34)CC2)cc1 | 0.3 | 49 | 9 | 0.5 | 65* | -9
C=CCOC(=O)CSCC(NC(=O)OC(C)(C)C)C(=O)OCC (stereo not drawn) | 0.4 | 45 | -8 | 0.5 | 58* | 9
CCn1cc(C(=O)Nc2nnc(C)s2)c(=O)c2cc(F)c(N3CCN(C(=O)c4ccco4)CC3)cc21 | · | · | 6 | · | · | -5
CCOc1ncccc1C(=O)OCc1nnc(-c2ccccc2)o1 | 0.2 | 28 | · | 0.7 | 84* | ·
Cc1ccc(SCc2nc3ccccc3n2CC(=O)Nc2ccccc2)cc1 | 0.4 | 84* | 0 | 0.2 | 57* | -1
CCCC(=O)O[C@H]1C[C@@H](C)N(C(=O)c2ccccc2)c2ccc(C)cc21 | 0.4 | 63* | -4 | 0.4 | 58* | 8
Cc1ccc(-c2csc3nnc(SCc4csc(C)n4)n23)cc1 | 0.2 | 90* | 4 | 0.1 | 75* | -6
COc1cccc(-c2nn3c(-c4ccccn4)nnc3s2)c1 | 0.5 | 36 | 2 | 0.6 | 52* | -2
COc1ccc(Cl)cc1NC(=O)C1CCCO1 (stereo not drawn) | 0.7 | -214 | -2 | 3.1* | 29 | 3
Cn1cc(C(=O)c2cccc(Cl)c2Cl)cc1C(=O)O | 1.1 | -8 | 11 | 1.1 | -9 | -8
CCOC(=O)c1ccc(NC(=O)Nc2ccn(C)n2)cc1 | 0.8 | 15 | 1 | 0.9 | 20 | -5
CC(=O)C1=C(O)C(=O)N(c2ccc(S(N)(=O)=O)cc2)C1c1ccc([N+](=O)[O-])cc1 (stereo not drawn) | 0.8 | 90* | 4 | 0.1 | 18 | -1
Clc1cccc(COn2c(-c3ccc(Cl)cc3Cl)nc3ncccc32)c1 | 0.1 | 91* | 9 | 0.1 | 94* | -8
CCOC(=O)C(C)Oc1ccc(C2NC(=O)NC(C)=C2C(=O)Nc2ccccc2C)cc1 (stereo not drawn) | 0.8 | 21 | 9 | 0.8 | 20 | -8
O=C(OCC(=O)N1CCN(c2ccccc2)CC1)c1ccccn1 | 0.9 | -12 | 11 | 1.1 | 15 | -11
O=C(NCc1cccnc1)c1ccc(COc2cccc3ccccc23)o1 | 0.5 | 2 | -2 | 1 | 53* | 5
CC(C(=O)O)n1nc2ccccc2n1 (stereo not drawn) | 1.1 | -4 | -3 | 1 | -6 | 4
CCC1CCc2c(sc3ncnc(N4CCOCC4)c23)C1 (stereo not drawn) | 0.1 | 43 | 0 | 0.6 | 89* | 3
COC(=O)c1ccc2c(=O)n(CCCCCC(=O)NCc3ccc4c(c3)OCO4)c(=O)[nH]c2c1 | 0.8 | 52* | -73 | 0.5 | 23 | 73
CCN(CC)C(=O)CSc1nnc(CNc2ccc(F)cc2)n1-c1ccccc1 | · | · | -7 | · | · | 5
